Experimental data from ChEMBL document CHEMBL3988442, “University of Dundee, Small-Polar-MMV Screening Library” (2021).
Among all 48,000 compounds or so, about 13,000 (27%) showed an effect of 50% or more. The list shows a part of the results.

Test system: Wolbachia pipientis
Assay: Anti-Wolbachia Cell-Based Screen
Format: functional
Parameters: scale not given: in the data most compounds retested in dose-response had high values
Settings: 5 µM

Compared with `CCN(CC)C(CNCc1ccc(O)cc1)c1ccco1` (stereo not given), `COc1ccc(CNC(=O)NCc2ccc(C)cc2)cn1` is lower in “Percent Effect” value: 0.1551% for the first, -5.418% for the second.

Compared with `c1cncc(CN(CCCn2ccnc2)CC2CCOC2)c1` (stereo not given), `Fc1ccccc1CN(CCCn1ccnc1)CC1CCOC1.O=C(O)CC(O)(CC(=O)O)C(=O)O` (stereo not given) is lower in “Percent Effect” value: 114.4% for the first, 96.39% for the second.

Going from `CN(Cc1cccnc1)CC1CCOc2ccccc2C1` (stereo not given) to `CCCN(Cc1cccnc1)Cc1ccc(C2CCCCO2)o1` (stereo not given), the “Percent Effect” value rises from 1.385% to 8.313%.

Compared with `CC1COCCN1C(=O)NCCCn1ccnc1` (stereo not given), `O=C(NCCCn1ccnc1)C1COCC(=O)N1Cc1ccccc1` (stereo not given) is higher in “Percent Effect” value: -6.702% for the first, -1.911% for the second.

Compared with `Cc1ccc(CN(CCCn2ccnc2)Cc2c[nH]cn2)s1.O=C(O)CC(O)(CC(=O)O)C(=O)O`, `CCc1ccc(CN(CCCn2ccnc2)Cc2ccc(C)s2)o1.O=C(O)CC(O)(CC(=O)O)C(=O)O` is lower in “Percent Effect” value: -8.779% for the first, -10.6% for the second.

First: COc1ccccc1CN(CCCn1ccnc1)CC1CCOC1.O=C(O)CC(O)(CC(=O)O)C(=O)O (stereo not given)
Second: COc1ccc(CNC(=O)C(NC(=O)Cc2ccccc2)C(C)C)cn1 (stereo not given)
The “Percent Effect” value of the first is higher: 173.3% for the first, 88.86% for the second.

Going from `Cc1nc(C)c(C(=O)NCCOc2ccc(C(F)(F)F)cn2)o1` to `COc1cc(CNC(=O)Nc2nnc(C(F)(F)F)s2)ccc1O`, the “Percent Effect” value rises from -28.79% to -18.17%.

First: N[C@H]1CCCN(C(=O)c2cnc(COc3ccccc3)nc2O)C1
Second: NC(=O)c1cn[nH]c1C1CCCN1C(=O)COc1ccccc1 (stereo not given)
The “Percent Effect” value of the first is lower: -11.28% for the first, 125.9% for the second.

Compared with `CC(C)n1c(C2CCCN(CCS(C)(=O)=O)C2)nc2ccccc21` (stereo not given), `COCCn1cc(C(=O)N2CCCC2c2cc(C)no2)ccc1=O` (stereo not given) is lower in “Percent Effect” value: -3.684% for the first, -14.99% for the second.

Going from `Cc1nc2sccn2c1C(=O)N1CCn2nc(C(=O)NC3CC3)cc2C1` to `CC(C)CN1CCCn2nc(CNC(=O)CCCc3cn[nH]c3)cc2C1`, the “Percent Effect” value falls from 8.039% to -2.664%.

First: Cc1cnc(N2C[C@H]3CCCC(N(C)Cc4ccccn4)[C@H]3C2)nc1.O=C(O)C(F)(F)F (stereo not given in full)
Second: Cc1cnc(N2CCC3(C2)CN(S(=O)(=O)C2CC2)C3)nc1
The “Percent Effect” value of the first is higher: -11.38% for the first, -23.78% for the second.

Compared with `CCCN1CCN(Cc2cccc(OC(C)C)c2)[C@H]2CS(=O)(=O)C[C@H]21`, `CC(C)[C@H](NC(=O)NC1CCS(=O)(=O)C1)C(=O)NCc1cccnc1` (stereo not given in full) is higher in “Percent Effect” value: -22.43% for the first, 1.711% for the second.

Going from `Cc1c[nH]nc1C1CCCN(c2cnccn2)C1` (stereo not given) to `Cc1c[nH]nc1C1CCN(c2cnccn2)C1` (stereo not given), the “Percent Effect” value falls from 152.5% to 87.37%.

First: Cc1c[nH]nc1C1CN(c2ncccn2)CCO1 (stereo not given)
Second: Cc1c[nH]nc1C1CN(c2cnccn2)CCO1 (stereo not given)
The “Percent Effect” value of the first is lower: 139.2% for the first, 155.2% for the second.

Compared with `CC(C)C1CN(c2cnccn2)CCC(=O)N1Cc1ccc(F)cc1` (stereo not given), `COc1ccc(C(=O)C2CCCN(c3cnccn3)C2)c(C)c1` (stereo not given) is lower in “Percent Effect” value: -0.3567% for the first, -36.51% for the second.

Going from `CCc1cnc(N2CCOC(CCOC)C2)nc1` (stereo not given) to `Cc1cccc(C)c1OC1CN(Cc2cnc(N3CCOCC3)nc2)C1`, the “Percent Effect” value rises from -10.95% to -7.257%.

Compared with `COCCn1ccnc1C1CCCN(c2cnccn2)C1` (stereo not given), `COCCN1C[C@@H]2CN(c3cnccn3)C[C@@H]2C1=O` is lower in “Percent Effect” value: -8.201% for the first, -23.71% for the second.

Compared with `N#Cc1cccc(N2CCC(CO)(CCCc3ccccc3)CC2)n1`, `O=S(=O)(CCCS(=O)(=O)c1ccc2c(c1)OCCCO2)c1ccccc1` is higher in “Percent Effect” value: -12.61% for the first, -9.516% for the second.

First: CC(C)(C)c1cnc(CNc2cccc(Cn3cnnc3)c2)o1
Second: Cc1nccn1-c1ccc(CNC(=O)c2ccc(O)nc2)cn1
The “Percent Effect” value of the first is lower: -22.9% for the first, -3.999% for the second.

Going from `CCOC(=O)NC(C(=O)NCc1ccc(N2CCCCC2)nc1)C(C)C` (stereo not given) to `Cc1cccc(C(=O)NC(C(=O)NCc2ccc(O)nc2)C(C)C)c1` (stereo not given), the “Percent Effect” value rises from 2.776% to 103%.

Compared with `CC(C)C(NC(=O)Cc1ccccc1)C(=O)NCc1ccc(O)nc1` (stereo not given), `COc1ccc(CNC(=O)NCc2ccc(C(N)=O)cc2)cn1` is lower in “Percent Effect” value: 106% for the first, 4.713% for the second.

First: CC(C)[C@H](NC(=O)c1cccc(CCC(C)(C)O)c1)C(N)=O
Second: CCN(Cc1nccn1C)C(=O)c1ccc(NCC(C)C)nc1
The “Percent Effect” value of the first is higher: -12.73% for the first, -32.37% for the second.

Going from `O=C(Nc1cc2c(cc1Br)OCCO2)NC1CCS(=O)(=O)C1` (stereo not given) to `O=C(NC1CC1)C1CNCCN1C(=O)COc1ccc2c(c1)OCO2` (stereo not given), the “Percent Effect” value rises from -24.26% to 8.797%.

First: CC(C)CNC(=O)[C@H]1C[C@@H]2CN(C(=O)NCC3CCCCC3)C[C@H]1O2
Second: CC(C)CCN1C[C@H]2C[C@H](C(=O)NCC(C)C)[C@@H](C1)O2.O=C(O)C(F)(F)F
The “Percent Effect” value of the first is lower: -20.2% for the first, 100.1% for the second.

First: Cc1cccc(S(=O)(=O)N2C[C@H]3C[C@H](C(=O)NCC(C)C)[C@@H](C2)O3)c1
Second: Cc1ccccc1CNC(=O)N1C[C@H]2C[C@H](C(=O)N3CCCC3)[C@@H](C1)O2
The “Percent Effect” value of the first is lower: -2.145% for the first, 2.79% for the second.

Compared with `CC(C)CN1C[C@H]2C[C@H](C(=O)N3CCCC3)[C@@H](C1)O2.O=C(O)C(F)(F)F`, `CC(C)CCN1C[C@H]2C[C@H](C(=O)N3CCCC3)[C@@H](C1)O2.O=C(O)C(F)(F)F` is lower in “Percent Effect” value: 105.1% for the first, 103.2% for the second.

Going from `CC(O)C1CCN(C(=O)Nc2nc(-c3ccccc3)ns2)CC1` (stereo not given) to `CCCSc1ccccc1NC(=O)N1CCN(C(=O)c2ccc[nH]2)CC1`, the “Percent Effect” value rises from -6.98% to -3.563%.

Compared with `Cc1nccn1-c1ccc(NC(=O)C2CCCN2Cc2c[nH]cn2)cc1` (stereo not given), `COc1ncccc1C(=O)N1CCCC1c1nc(-c2ccccc2)n[nH]1` (stereo not given) is lower in “Percent Effect” value: 1.287% for the first, 0.4619% for the second.

Compared with `O=C(c1ccncc1F)N1CCCC1c1nc(-c2ccccc2)n[nH]1` (stereo not given), `NC(=O)c1cn[nH]c1C1CCCN1C(=O)c1ccccc1` (stereo not given) is higher in “Percent Effect” value: 0.33% for the first, 135.8% for the second.

First: O=C(c1cc2c([nH]c1=O)CCC2)N1CCCC1c1ccccn1 (stereo not given)
Second: O=C(c1cc2c([nH]c1=O)CCC2)N1CCCC1c1ccccc1 (stereo not given)
The “Percent Effect” value of the first is higher: -3.505% for the first, -12.47% for the second.

Compared with `NC(=O)c1cn[nH]c1C1CCCN1C(=O)c1ccccn1` (stereo not given), `CNC(=O)c1cn[nH]c1C1CCCN1C(=O)c1ccccn1` (stereo not given) is higher in “Percent Effect” value: 92.76% for the first, 122.3% for the second.

First: CN(CC(=O)Nc1cccc(F)c1)Cc1nc(N)nc(N(C)C)n1
Second: COCCc1noc(-c2ccc(N[C@H]3CCCCNC3=O)nc2)n1
The “Percent Effect” value of the first is higher: 5.267% for the first, -20.61% for the second.

Going from `Nc1cc2c(nn1)CCN(C(=O)c1csc(-c3ccco3)n1)C2` to `CN1CCC(N(Cc2ccco2)S(=O)(=O)c2ccc(Cl)cc2)CC1`, the “Percent Effect” value rises from -0.9791% to 18.55%.

Going from `CCCc1cc(CN(C)C2CCSCC2)n[nH]1` to `CCn1nc(CC(C)C)cc1C(=O)N1CCCOC(CN2CCCC2)C1` (stereo not given), the “Percent Effect” value rises from -21.94% to 12.35%.

Going from `Cn1cc(C[C@H]2[C@H](N3CCOCC3)CCN2C(=O)c2ccoc2)cn1` to `Cc1nn(Cc2ccc(C(=O)NCCCN3CCOCC3)o2)c(C)c1Cl`, the “Percent Effect” value rises from -12.72% to 123.2%.

Going from `Cc1ccc(C(=O)N2CCN(c3ncnc4nc(N)ccc34)CC2)cc1` to `Nc1nc2c(c(N3CCSCC3)n1)CCN(Cc1ccccn1)CC2`, the “Percent Effect” value rises from -17.64% to 1.858%.

Going from `CCn1cc(CN2CCN(Cc3cc(C)cc(C)c3)C(=O)C2)cc1C#N` to `Cc1nn(Cc2ccc(C(=O)NCCCN3CCCC3=O)o2)c(C)c1Cl`, the “Percent Effect” value rises from -8.463% to 113%.

First: Cl.NC(=O)C1CNCCN1C(=O)COc1ccccc1 (stereo not given)
Second: CCC(=O)c1ccc(OCC(=O)N2CCNCC2C(=O)NC2CC2)cc1 (stereo not given)
The “Percent Effect” value of the first is higher: 142% for the first, -8.081% for the second.

Compared with `NC(=O)c1cn[nH]c1C1CCCN1C(=O)c1cnccn1` (stereo not given), `O=C(C1CCC1)N1CCN(C(=O)c2cnccn2)[C@H]2CS(=O)(=O)C[C@H]21` is lower in “Percent Effect” value: 109.9% for the first, -11.57% for the second.

Going from `O=C(c1cc2c([nH]c1=O)CCC2)N1CCCC1c1cccnc1` (stereo not given) to `Cn1cc(C(=O)NCCCN2CCCCCC2=O)c(-c2cccnc2)n1`, the “Percent Effect” value falls from -4.003% to -24.83%.

Going from `O=C(NCc1ccc2c(c1)CCCO2)c1cn2c(n1)CNCC2` to `O=C(NCCN1CCCCCC1=O)c1n[nH]c(=O)c2ccccc12`, the “Percent Effect” value rises from -2.912% to -2.472%.

First: COc1nc2ccn(CCc3scnc3C)c(=O)c2cc1C#N
Second: Cc1nc2c(c(NCCc3nc(C)c(Cl)s3)n1)CCNCC2
The “Percent Effect” value of the first is lower: -7.908% for the first, 2.221% for the second.

First: Cc1nn(Cc2ccc(C(=O)NCCCN3CCCC3=O)o2)c(C)c1Br
Second: O=C(NCCCN1CCCC1=O)Nc1ccc(Br)cc1Cl
The “Percent Effect” value of the first is higher: 118.7% for the first, 29.75% for the second.

First: CCn1nc(C)c(CCNC(=O)c2coc(CN3CCOCC3)c2)c1C
Second: Cc1ccc(C(=O)NCCCN2CCOCC2)c(Cl)c1
The “Percent Effect” value of the first is higher: -5.303% for the first, -7.154% for the second.

Compared with `CC(NC(=O)NCCCN1CCCC1=O)c1ccc(Cl)s1` (stereo not given), `CN1CCC(O)(CNCc2ccc(F)c(C(F)(F)F)c2)CC1` is lower in “Percent Effect” value: 5.893% for the first, -14.25% for the second.

Compared with `CCOCC1CN(C(=O)c2ccncc2)Cc2nn(C)cc21.O=C(O)C(F)(F)F` (stereo not given), `O=C(NCC1CCCO1)Nc1nnc(C(F)(F)F)s1` (stereo not given) is higher in “Percent Effect” value: -7.804% for the first, 131.1% for the second.

Going from `CCOCc1nc2c(c(N3CC=CC3)n1)CCN(CC1CC1)CC2` to `Cc1nc2c(c(NCCc3nccs3)n1)CCN(CC1CC1)CC2`, the “Percent Effect” value rises from -17.04% to 100.8%.

Compared with `COCCNc1nc2c(c(NCC3CCOC3)n1)CCNCC2` (stereo not given), `COCCNc1nc(C)nc2c1CCN(C[C@H]1CC[C@@H](N)CC1)CC2` is higher in “Percent Effect” value: 0.8355% for the first, 85.9% for the second.

First: Cc1cnn(CCNc2ncnc3c2CCN(CC2CCOC2)CC3)c1 (stereo not given)
Second: Nc1nc2c(c(NCc3nccs3)n1)CCN(CC1CCCC1)CC2
The “Percent Effect” value of the first is lower: 11.29% for the first, 99.65% for the second.

First: c1csc(CN2CCc3nc(N4CCOCC4)nc(NC4CC4)c3C2)n1
Second: CCOCCC(=O)NCC1CCCO1 (stereo not given)
The “Percent Effect” value of the first is lower: -41.6% for the first, 5.918% for the second.
